This passage reports largest response in the series, negative = inhibition and Potency results from PubChem BioAssay AID1490 (National Center for Advancing Translational Sciences (NCATS), 2009).

The whole screen tested about 310,000 compounds, of which about 11,000 (3.5%) were called active. Another 4% or so got no clear call; they are omitted. Shown is part of a subset that was picked to be rich in actives. Unmarked numbers belong to inactive results. Calls follow the shape of the dose curve; as a rule, active = well fitted inhibition curve with a large enough effect; inconclusive = small, poorly fitted or top-dose-only effect, or another doubt; inactive = no such curve, though single readings can be large or run the other way.
Potency is read from the fitted curve at half-maximal effect.

The target in the assay is 4'-phosphopantetheinyl transferase ffp (Bacillus subtilis) (UniProt Q9F4F7). Kind of assay: qHTS Assay for Inhibitors of Bacillus subtilis Sfp phosphopantetheinyl transferase (PPTase).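 Also: the enzyme is Sfp with the accession as filed and its product quenches rhodamine fluorescence.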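 As to largest response in the series, negative = inhibition: 0% = enzyme reaction without inhibitor and -100% = no enzyme wells.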 The settings on record: Biochemical Sfp PPTase activity. Summed up: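 Compounds were incubated with enzyme (final 15 nM) for 15 min at room temperature before substrate addition started the reaction. Fluorescence at 525 nm excitation, 598 nm emission was recorded immediately and after 30 minutes.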
For orientation: In qHTS, concentration-response curves come from the screen itself.
In the case of `O=C(Nc1ccc2nccnc2c1)c1ccco1`, the largest response in the series, negative = inhibition is 15.4%. Same read-out and setting: then `O=Cc1cn(-c2ccccc2)nc1-c1ccccn1`, with 19.4%; and `O=C(Nc1nnc(-c2ccccc2F)s1)c1ccccc1F`, with -1.78%; and `CC(CC(=O)N1CCN(c2ccccc2)CC1)c1ccccc1` (stereo unspecified), with 3.18%. With `O=[N+]([O-])c1cc(Cl)cc(/C=N/NC(=S)Nc2cc(S(=O)(=O)N3CCOCC3)ccc2Cl)c1O`, the Potency is 56.2 µM (active). For `OC(CNCC1CCCO1)Cn1c2ccc(Br)cc2c2cc(Br)ccc21` (stereo unspecified), the Potency is 22.4 µM (active).

For the molecule `CCOc1cc2[nH]c(=S)n(CCCN3CCCC3=O)c(=O)c2cc1OCC`, the Potency was 56.2 µM (active). Consider `NS(=O)(=O)c1cccc(NC(=O)CSc2nc3ccccc3n2-c2ccccc2)c1`, for which the Potency was 79.4 µM (active). As to `O=C(c1cccc(C(=O)N2CCN(c3ccc(F)cc3)CC2)c1)N1CCN(c2ccc(F)cc2)CC1`, the largest response in the series, negative = inhibition is -15.2%.

Regarding `COc1ccc(-c2onc3ccc(C(C)=O)cc23)cc1`, the largest response in the series, negative = inhibition was 15.7%. Same read-out and setting: the value for `COc1ccc(N2CCN(Cc3nnc(-c4ccccc4)o3)CC2)cc1` was 2.63%. Turning to `COc1ccc(OC)c(CCNC(=O)CCn2ccc3cc(S(=O)(=O)N4CCCC4)ccc32)c1`, the largest response in the series, negative = inhibition is 4.91%. As to `O=P(O)(O)OC[C@H](O)CO`, the largest response in the series, negative = inhibition was 16.8%. With `CCCSc1nc(NCc2ccco2)c2c3c(sc2n1)COC(C)(CC)C3` (stereo unspecified), the largest response in the series, negative = inhibition is -1.25%.

Consider `CC1C(=O)Nc2ccccc2N1C(=O)c1c(F)cccc1F` (stereo unspecified), for which the largest response in the series, negative = inhibition was 14.4%. `CC(NS(=O)(=O)c1ccc(Br)cc1)C(=O)NCC1CCCO1` (stereo unspecified): the largest response in the series, negative = inhibition was 16.5%. Turning to `COC(=O)c1cnn2c(C(F)(F)F)cc(-c3ccco3)nc12`, the largest response in the series, negative = inhibition is -3.33%. The same measure, in the same setting: the value for `COc1ccc(-c2cc(C(=O)N(C)Cc3ccccc3)c3ccccc3n2)cc1` was -16.8%; that for `CCN(CC)S(=O)(=O)c1ccc(N2CCN(C)CC2)c(NC(=O)Nc2ccccc2F)c1` was 9.85%. On to `Cc1cc(F)ccc1NC(=S)NCCc1ccccc1`, for which the largest response in the series, negative = inhibition was 0.31%.

Regarding `CCN(CC)c1ccc2oc(=O)c(C)nc2c1`, the Potency is 14.1 µM (active).

In the case of `COc1ncnc2c1N=C1CC(C)(C)CC(N)=C1S2`, the Potency was 44.7 µM (active). Take `Cc1nc2ccc(NC(=S)N3CCC(C)CC3)cc2nc1C`: the largest response in the series, negative = inhibition is 15.4%. The same measure, in the same setting: then `COc1ccccc1OCC(O)CN1CCOCC1` (stereo unspecified), with 15.2%; and `O=C1OC2(CCCCC2)CC2=C1C1O[C@](c3ccsc3)(Cc3ccccc31)O2`, with -2.9%. Consider `O=C(c1ccc(S(=O)(=O)N2CCCC2)cc1)N1CCN(c2ccccc2F)CC1`, for which the largest response in the series, negative = inhibition is 11.7%. With `Cc1ccc(NS(=O)(=O)c2ccc3c(c2)oc(=O)n3C)c(C)c1`, the largest response in the series, negative = inhibition was 5.37%. As for `COc1ccc(CCNC(=O)NS(=O)(=O)c2ccc(C)cc2)cc1OC`, the largest response in the series, negative = inhibition is 17.5%. Same read-out and setting: then `COc1cc(C2C3=C(CCCC3=O)OC3=C2C(=O)CCC3)ccc1OCC(=O)Nc1ccccc1`, with -3.15%; and `CC(=O)Nc1ccc(NC(=O)COc2ccc(-c3ccccc3)cc2)cc1`, with 13.3%; and `CC(Nc1nc(C(F)(F)F)nc2ccccc12)c1cccs1` (stereo unspecified), with 2.55%. The same measure, in the same setting: the value for `O=C(Nc1ccccc1C(=O)Nc1ccncc1)c1ccc([N+](=O)[O-])cc1` was 4.06%; that for `CCOC(=O)C1=C(C)NC(=O)N(C(C)=O)C1c1ccc(Cl)cc1` (stereo unspecified) was 19%. For the molecule `CC(C)n1c(O)c(N=Nc2ccccn2)c2ccccc21`, the Potency was 50.1 µM (active). On the same count and under the same terms, then `O=[N+]([O-])c1ccc(N/N=C2/CCCCC2c2ccccn2)c([N+](=O)[O-])c1` (stereo unspecified), with 35.5 µM (active). In the case of `CN(Cc1ccccc1)S(=O)(=O)c1nnc(NC(=O)c2ccccc2F)s1`, the largest response in the series, negative = inhibition is 16.4%. The same measure, in the same setting: the value for `O=C(/C=C/c1ccco1)Nc1ccc(Oc2ccccc2)cc1` was 2.06%; that for `COc1ccc(/C=C/C(=O)N2CCCC2)cc1OC` was -0.604%; that for `COc1ccc(S(=O)(=O)/N=C2\C=C(NS(=O)(=O)c3ccccc3)C(=O)c3ccccc32)cc1` was -20.9%. Turning to `CC(C)C(=O)Nc1ccc(C(=O)NNC(=O)c2cccs2)cc1`, the largest response in the series, negative = inhibition was -14.7%. As to `COc1ccc(C(=O)NC2CC2)cc1OC1CCN(C/C=C/c2ccccc2)CC1`, the largest response in the series, negative = inhibition is 8.51%. The same measure, in the same setting: then `S=C(NCCc1ccccc1)Nc1ccccc1`, with -0.65%; and `O=C(NC1CCCC1)C(c1ccco1)N(C(=O)c1ccco1)c1ccc(F)cc1` (stereo unspecified), with 20.8%; and `COC(OC)c1ccnc(SCc2ccccc2Cl)n1`, with -3.61%. Same read-out and setting: then `C/[N+]([O-])=C\c1ccc([N+](=O)[O-])o1`, with 10%; and `COc1ccccc1-n1cn[nH]c1=S`, with -24.2%.
